Hits are enriched below; roughly 10% of the tested compounds scored in any of these assays.
PTEN del growth: PTEN-deleted cell growth suppression; HCT116 PTEN-null viability, CellTiter-Glo, 60 h; active compounds read low; viability, % at 10 µM; actives 1.2% (n = 140,000); AID 827;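 active = viability at or below a set limit, 4 SD under the median of all tested compounds, cut at about 3.7% in these data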;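 note: PTEN knockout HCT116 line with beta catenin targeted HCT116 as companion control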
HCT116 bCat-KO: beta-catenin-lacking colon tumor cell growth suppression; HCT116 beta-catenin knockout viability, CellTiter-Glo, 60 h; active compounds read low; viability, % at 10 µM; actives 1.5% (n = 140,000); AID 818;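 active = viability at or under a set limit, the compound median less 4 SD, cut at about 6% in these data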
L major viab: Leishmania major promastigote growth inhibition | inhibition, % at 10 µM | actives 9% (n = 200,000) | Leishmania major promastigotes, resazurin fluorescence viability | AID 1063; in the data active = inhibition above about 50%;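 note: promastigotes grown with compound for 44 hours at 28 °C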
ROMK mod: human ROMK K+ channel modulation, primary screen. B-score at 10 µM. Tet-inducible ROMK, thallium flux fluorescence; actives lie on both sides. P48048. AID 1918. actives 2% (n = 130,000);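 active = signal ratio slope over the read window, or its plate-corrected B-score, at least 3 SD from the plate mean, either direction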;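 note: B-score of the F/F0 ratio slope over 7 to 12 s after thallium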
p97 ATPase inh: blocks human p97 ATPase activity; P55072; recombinant p97 ATPase, Kinase-Glo ATP luminescence, 3 h; AID 1481; actives 0.42% (n = 220,000); inhibition, % at 8 µM; in the data active = inhibition above about 15%
Target sequence (P55072 whole entry, looked up): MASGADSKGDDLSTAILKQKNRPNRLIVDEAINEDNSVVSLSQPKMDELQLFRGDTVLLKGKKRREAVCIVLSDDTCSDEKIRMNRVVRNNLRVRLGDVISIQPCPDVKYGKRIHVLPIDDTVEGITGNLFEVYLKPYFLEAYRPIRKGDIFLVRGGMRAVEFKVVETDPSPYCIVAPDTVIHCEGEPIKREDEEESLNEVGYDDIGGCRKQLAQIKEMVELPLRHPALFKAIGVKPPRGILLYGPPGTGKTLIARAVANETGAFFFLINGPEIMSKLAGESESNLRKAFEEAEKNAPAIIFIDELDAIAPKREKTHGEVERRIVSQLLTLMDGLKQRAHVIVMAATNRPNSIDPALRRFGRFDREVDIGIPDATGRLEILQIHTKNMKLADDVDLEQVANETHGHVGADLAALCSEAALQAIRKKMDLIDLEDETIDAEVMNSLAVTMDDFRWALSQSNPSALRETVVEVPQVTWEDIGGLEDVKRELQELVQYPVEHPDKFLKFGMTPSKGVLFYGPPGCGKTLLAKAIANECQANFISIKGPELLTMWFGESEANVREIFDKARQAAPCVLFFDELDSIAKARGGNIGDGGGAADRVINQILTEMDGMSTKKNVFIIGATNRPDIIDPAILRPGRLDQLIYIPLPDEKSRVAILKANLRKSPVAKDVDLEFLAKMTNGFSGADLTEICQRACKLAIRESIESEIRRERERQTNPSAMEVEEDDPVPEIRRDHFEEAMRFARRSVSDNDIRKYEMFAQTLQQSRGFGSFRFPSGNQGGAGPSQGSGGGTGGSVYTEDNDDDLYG
Insulin prom inh: TRM-6 insulin promoter activity inhibition; TRM-6 cells (human fetal islet line), insulin promoter-eGFP reporter, imaging; reporter expression induced with tamoxifen; inhibition, % at 2 µM; actives 0.9% (n = 130,000);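 active = inhibition above the mean plus 3 SD, with well images judged a real hit on visual review, cut at about 60% in these data, passing the limit was not always enough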
Of the large screens only hits and unclear results are named; the others gave an inactive call.

O=C(c1cc([N+](=O)[O-])cc([N+](=O)[O-])c1)N(Cc1nnc(-c2ccccc2Cl)o1)C1CC1	L major viab 82 (no result: PTEN del growth, HCT116 bCat-KO)
CCn1cc(C(=O)O)c(=O)c2cc(OC)ccc21	none (no result: ROMK mod)
COc1ccc(-c2cn[nH]c2N)cc1	none
COc1cccc(/C=N/Nc2nccnc2Cl)c1O	L major viab 100 (no result: PTEN del growth, HCT116 bCat-KO)
COC(=O)c1ccccc1NC(=O)C/C(C)=N/NC(=O)CC#N	Insulin prom inh 71.4 (no result: PTEN del growth, HCT116 bCat-KO, ROMK mod)
CCN(C(=O)COC(=O)c1ccc2c(=O)n3c(nc2c1)CCC3)C1CCS(=O)(=O)C1 (stereo unspecified)	none (no result: PTEN del growth, HCT116 bCat-KO, Insulin prom inh)
Cc1ccc(NC(=O)c2ccco2)c(NC(=O)c2cccs2)c1	L major viab 72
Cc1ccc(C(=O)N2CCN(c3ccccc3Cl)CC2)cc1[N+](=O)[O-]	none (no result: PTEN del growth, HCT116 bCat-KO, Insulin prom inh)
O=C(NCCCNC(=O)c1cccs1)c1cccs1	none (no result: PTEN del growth, ROMK mod, Insulin prom inh)
Cc1ccc(C(=O)Nc2ccccc2C(=O)NC(CC(=O)O)C(=O)O)cc1 (stereo unspecified)	p97 ATPase inh 31.8 (no result: ROMK mod, Insulin prom inh)
CNc1nc(SC)nc2ccccc12	none (no result: PTEN del growth, HCT116 bCat-KO, Insulin prom inh)
Cc1nc2c(C#N)c(C)[nH]n2c(=O)c1Cc1ccccc1	L major viab 87.4 (no result: ROMK mod)
Cc1cc(C)nc(NC(=NCCc2c[nH]c3ccccc23)NC(=O)Nc2ccccc2)n1	L major viab 73 (no result: ROMK mod, Insulin prom inh)
CCCCn1c(=S)[nH]c2c(oc3ccc(Cl)cc32)c1=O	ROMK mod 4.8
O=c1c2ccccc2nc2n1-c1ccccc1CCC2	none (no result: ROMK mod)
COc1cccc(/C=N/Nc2ncnc(Cl)c2N)c1O	PTEN del growth 3.1, L major viab 100 (no result: ROMK mod)
O=C(Nc1nc2c(F)cc(F)cc2s1)c1ccccn1	L major viab 98 (no result: PTEN del growth, HCT116 bCat-KO)
CCC(=O)c1ccc(Oc2ccc(C(=O)c3ccc(C)cc3)cc2[N+](=O)[O-])cc1	none
COc1cc(NC(=O)c2cccs2)ccc1NC(=O)c1ccco1	none (no result: ROMK mod)
CCC(=O)NNc1nc2c(F)cc(F)cc2s1	p97 ATPase inh 16 (no result: PTEN del growth, HCT116 bCat-KO)
O=C(Nc1ccccc1)Nc1cc(Cl)cc(Cl)c1	PTEN del growth 2.2, HCT116 bCat-KO 2.0
Cc1ccc(N=Nc2ccc(O)c3ncccc23)cc1C	L major viab 100.2 (no result: PTEN del growth, HCT116 bCat-KO, ROMK mod)
Cn1cc(C(=O)N2CCc3ccccc32)cn1	none (no result: ROMK mod)
O=C(CCSc1ccccc1)Nc1nccs1	none
CCC(C)NCCOCCOc1ccc(Cl)c(C)c1C (stereo unspecified)	L major viab 97.9
Cn1cnnc1SCC(=O)Nc1ccc(Cl)c(S(=O)(=O)N2CCOCC2)c1	none (no result: PTEN del growth, HCT116 bCat-KO, Insulin prom inh)
CC1CC(C)CN(C(=O)/C=C/c2ccc([N+](=O)[O-])s2)C1 (stereo unspecified)	L major viab 98 (no result: PTEN del growth, HCT116 bCat-KO)
COc1ccc(-n2cc(CNCCCN3CCCC3=O)c(-c3ccccc3Cl)n2)cc1	none (no result: PTEN del growth, HCT116 bCat-KO, Insulin prom inh)
CSc1nsc2nc(=O)c(/C=C3\C=Nc4ccccc43)c(N)n12	ROMK mod 2.07 (no result: PTEN del growth, HCT116 bCat-KO, Insulin prom inh)
CN(C)CCNc1nc2c(c(=O)[nH]c(=O)n2C)n1CC(O)COc1ccc(Cl)cc1 (stereo unspecified)	none (no result: Insulin prom inh)
CCn1c2ccccc2c2cc(NC(=O)CSc3nnc(-c4cccc(Cl)c4)o3)ccc21	L major viab 88.8 (no result: Insulin prom inh)
CC(C)C(=O)NC(NC(=O)C(C)C)c1ccc([N+](=O)[O-])cc1	none
COc1ccc2cc(C(=O)Nc3ccc(F)cc3)sc(=O)c2c1OC	none (no result: Insulin prom inh)
c1ccc(CNCC2COc3ccccc3O2)cc1 (stereo unspecified)	L major viab 91
C=C(C)COc1ccc(-c2[nH]ncc2Oc2cccc(OC)c2)c(O)c1	L major viab 74.0
O=C(OCc1ccccc1Cl)c1ccccc1C(=O)c1ccccc1	none (no result: ROMK mod)
COc1cc(OC)c(-c2nnc3n(CCc4ccccc4)c(=O)c4ccccc4n23)cc1OC	none (no result: ROMK mod)
COC(=O)C(C(=O)OC)C(C)C(C(=O)OC)C(=O)OC	none
CCc1ccc2[nH]c(=O)c(CN(CCCN3CCOCC3)C(=O)Nc3cccc(Cl)c3)cc2c1	PTEN del growth 1.9, HCT116 bCat-KO 1.9, L major viab 83.5 (no result: ROMK mod, Insulin prom inh)
